This passage reports Potency results from PubChem BioAssay AID1469 (National Center for Advancing Translational Sciences (NCATS), 2008).

Out of some 280,000 compounds screened, about 180 (0.064%) were called active. Where a call stands in place of a potency, no number is given. This is one part of a sample in which actives are shown more often than they occur. The call rests on the fitted dose curve; in most records, active means well fitted inhibition curve with a large enough effect; inconclusive means small, poorly fitted or top-dose-only effect, or effect the other way; inactive means flat fitted curve, though single readings scatter.
Potency means the concentration at half of the fitted maximal effect.

Chain of Thyroid hormone receptor beta (Homo sapiens) (P10828 whole entry, looked up): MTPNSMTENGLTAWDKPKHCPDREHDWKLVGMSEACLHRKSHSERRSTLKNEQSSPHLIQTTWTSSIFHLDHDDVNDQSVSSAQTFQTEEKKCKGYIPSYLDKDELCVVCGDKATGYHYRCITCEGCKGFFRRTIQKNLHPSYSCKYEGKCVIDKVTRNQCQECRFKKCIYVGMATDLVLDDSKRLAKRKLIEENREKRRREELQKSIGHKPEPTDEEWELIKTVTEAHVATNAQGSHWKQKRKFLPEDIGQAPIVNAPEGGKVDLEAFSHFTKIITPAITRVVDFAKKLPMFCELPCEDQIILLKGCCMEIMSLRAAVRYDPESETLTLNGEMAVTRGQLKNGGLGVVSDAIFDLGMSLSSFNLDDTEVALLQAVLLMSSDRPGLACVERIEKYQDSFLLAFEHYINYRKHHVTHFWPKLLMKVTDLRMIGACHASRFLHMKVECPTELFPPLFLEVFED

The assay concerns the target Thyroid hormone receptor beta (Homo sapiens) (UniProt P10828). Briefly: qHTS for Inhibitors of the Interaction of Thyroid Hormone Receptor and Steroid Receptor Coregulator 2. Further: nearly all actives have a fitted effect of over 50% in size. The settings on record: TRbeta-SRC2 peptide binding, fluorescence polarization, receptor liganded with 1 µM T3; series mostly up to 201 µM. From the text:
NIH Molecular Libraries Probe Production Network [MLPCN]
NIH Chemical Genomics Center [NCGC]
Assay Provider: R. Kip Guy, St. Jude Children's Research Hospital
Thyroid receptor (TR) regulates many homeostatic processes including basal metabolism, cardiovascular function, body weight, and lipid trafficking. TR modulators are potential therapeutics for obesity and hyperlipidemias but current thyroid analogs have undesirable side effects, particularly cardiac stimulation. To identify inhibitors that specifically prevent the interaction of TR with the steroid receptor coregulator 2 (SRC2), a fluorescence polarization assay was screened. This assay detects interaction of the ligand-binding domain of human TRb with a Texas Red labeled SRC2 peptide, corresponding to a 20 amino acid region of the nuclear receptor interaction domain (Arnold et al., 2006). Small molecule inhibitors that block the interaction of TR and SRC2 are detected by a decrease in fluorescence polarization.
Arnold, L. A.; Estebanez-Perpina, E.; Togashi, M.; Shelat, A.; Ocasio, C. A.; McReynolds, A. C.; Nguyen, P.; Baxter, J. D.; Fletterick, R. J.; Webb, P.; Guy, R. K. A high-throughput screening method to identify small molecule inhibitors of thyroid hormone receptor coactivator binding. Sci STKE 2006, p 13.
NCGC Assay Protocol Summary:
For screening, 5 uL/well 0.6 uM TRb and 20 nM SRC2 Texas Red in protein buffer (20mM Tris hydrochloride, 100mM NaCl, 10% glycerol, 1mM EDTA, 0.01% NP-40, 1mM DTT, 1uM T3 and 5% DMSO) was dispensed into black solid 1536-well plates (Grenier) using a solenoid-based dispenser. Following transfer of 23 nL compound or DMSO vehicle by a pin tool, the plates were centrifuged 15 s at 1000 RPM and incubated 5 hr at ambient temperature. The plates were read by an Envision (Perkin Elmer) to detect fluorescence polarization of SRC2 Texas Red (555 nm excitation and 632 nm emission). Data were normalized to unbound (all components except TRb) and bound SRC2 Texas Red controls. In this assay, we provide % activity data for each concentration as well as potencies for the active compounds.
Keywords: NIH Roadmap, MLPCN, MLI, MLSMR, qHTS, NCGC, qHTS, thyroid hormone receptor, steroid receptor coactivator, fluorescence polarization
In the case of `CC[N+](C)(CC)CCC[n+]1c(-c2ccccc2)c2cc(N)ccc2c2ccc(N)cc21`, the Potency is 44.7 µM (active).

As for `CCOP(=O)(SC(C)CC)SC(C)CC` (stereo not given), the Potency result is “inactive”.

Consider `[Ga]#[As]`, for which the Potency entry is “inactive”. As for `COc1nc(C)nc(NC(=O)NS(=O)(=O)c2ccccc2CCC(F)(F)F)n1`, the entry is “inactive”. In the case of `Oc1ccc(C2(c3ccc(O)cc3)c3ccccc3-c3ccccc32)cc1`, the Potency result is “inactive”.
